From PubChem BioAssay
Rows were chosen to be rich in hits. Some 4.4% of all compounds tested hit in one or more screens of this group.
TIM10 inh = TIM10 yeast growth inhibition | S. cerevisiae TIM10 strain growth, BacTiter-Glo luminescence, 24 h | inhibition, % at 10 µM | hit rate 1.4% among 330,000 | AID 463195;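 active means inhibition of 40% or more at the single tested concentration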;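 further: wild-type TIM10 isogenic control strain grown at permissive 25 °C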
tim10-1 inh = inhibits growth of tim10-1 mutant yeast. S. cerevisiae tim10-1 ts strain growth, BacTiter-Glo, 24 h. inhibition, % at 20 µM. hit rate 2.2% among 330,000;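 active means inhibition of at least 40%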;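 further: mutant grown at 25 °C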
PfHsp90 yeast 2 = inhibits growth of yeast expressing Plasmodium falciparum Hsp90; hit rate 0.32% among 310,000; S. cerevisiae expressing PfHsp90, BacTiter-Glo ATP, 48 h; yeast lacking PDR1 and PDR3 efflux regulators; inhibition, % at 9.4 µM;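 active means every replicate shows inhibition above about 80%, whatever the replicate mean, limit read from the data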
tim23-1 inh = growth inhibitors of tim23-1 mutant yeast. S. cerevisiae tim23-1 growth, BacTiter-Glo luminescence, 24 h. AID 463212. hit rate 1.3% among 330,000. inhibition, % at 20 µM;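 active means growth inhibition of the mutant yeast at or above 50%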;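 further: temperature-sensitive mutant grown at 25 °C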
SKKanGAS inh = SKKanGAS growth inhibition. S. pyogenes SKKanGAS, kanamycin growth, BacTiter-Glo, 6 h. inhibition, % at 7.5 µM. hit rate 1.3% among 300,000. AID 1662;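 active means mean replicate score, as percent of positive control median, at least 50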;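 further: strain carries kanamycin resistance gene driven by streptokinase promoter and grows in 40 µg/ml kanamycin; loss of luminescence reflects streptokinase promoter inhibition or plain growth inhibition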
tim10-1 conf = confirmation of tim10-1 mutant yeast growth inhibitors; shares compounds with tim10-1 inh; S. cerevisiae tim10-1 ts strain growth, BacTiter-Glo, 24 h; inhibition, % at 20 µM; hit rate 56% among 7,400; AID 463213;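 active means inhibition of yeast growth at or above a set limit in either of two repeat tests at 20 µM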;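 further: tim10-1 mutant grown at permissive 25 °C to find synthetic lethal compounds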
TIM10 conf = confirmation of TIM10 yeast growth inhibitors; shares compounds with TIM10 inh; S. cerevisiae tim10 strain growth, BacTiter-Glo luminescence, 24 h; inhibition, % at 10 µM; hit rate 63% among 4,600;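 active means inhibition of yeast growth at or above a set limit in either of two replicates at 10 µM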; further: this counterscreen used the strain with wild-type TIM10
Of the large screens only hits and unclear results are named; the others gave an inactive call (follow-up assays come after a bar, where shown).

O=C(COc1ccccc1Cl)Nc1ccc2[nH]c(=O)[nH]c2c1	none (no result: SKKanGAS inh)
FC(F)Sc1ccc(NC(=S)NCc2ccccc2)cc1	TIM10 inh 56, tim10-1 inh 48 | tim10-1 conf 41 | TIM10 conf 44
COc1cc(C(=S)N2CCOCC2)ccc1OC(=O)c1cc([N+](=O)[O-])cc([N+](=O)[O-])c1	none
C/C(=N\NC(=S)NCc1ccccc1)c1ccc2c(c1)OCCO2	TIM10 inh 46, tim10-1 inh 43 | tim10-1 conf 49 | TIM10 conf 39
C=CCn1c(CCc2cc(C(C)(C)C)c(O)c(C(C)(C)C)c2)n[nH]c1=S	TIM10 inh 42, tim10-1 inh 50 | tim10-1 conf inactive | TIM10 conf 40
Cc1c(C(=O)N2CCN(c3ccccn3)CC2)sc2ncnc(N3CCN(c4ccccc4)CC3)c12	none
Cc1cc(C)c2sc(N(CCCN(C)C)C(=O)c3ccc(S(=O)(=O)N4CCCc5ccccc54)cc3)nc2c1	TIM10 inh 51, tim10-1 inh 54 | tim10-1 conf 41 | TIM10 conf 33
COc1ccc(/C=C/c2c([N+](=O)[O-])c(=O)n(C)c(=O)n2C)cc1O	none
Cc1ccc(-c2nn(-c3ccccc3)cc2C=O)o1	TIM10 inh 72, tim10-1 inh 63 | tim10-1 conf 64 | TIM10 conf 70
CCCC1=C/C(=C/c2ccc(-c3ccccc3OC)o2)C(=O)O1	none
CCOC(=O)c1sc(NC(=S)NC(=O)C2CCCC2)cc1C	none
CCOc1ccc(-c2nnc(N(CC)C(=O)C3CCC3)s2)cc1	TIM10 inh 43.3, tim10-1 inh 42.8 | tim10-1 conf 31.0 | TIM10 conf 35.1
COc1cc([C@H]2OC[C@H]3[C@@H]2CO[C@@H]3c2ccc(O[C@H]3O[C@H](CO)[C@@H](O)[C@H](O)[C@H]3O)c(OC)c2)ccc1O[C@@H]1O[C@H](CO)[C@@H](O)[C@H](O)[C@H]1O	none (no result: SKKanGAS inh)
O=C(Nc1cccc(Cl)c1)c1ccc2c(c1)OCCO2	TIM10 inh 60, tim10-1 inh 50 | tim10-1 conf 40 | TIM10 conf 71
CCC(C)C(=O)Nc1nc(C)c(-c2csc(Nc3ccc(Cl)cc3)n2)s1 (stereo not drawn)	TIM10 inh 44.5, tim10-1 inh 40.4 | tim10-1 conf inactive | TIM10 conf inactive
O=C(/C=C/c1ccc(N2CCC(c3ccccc3)=N2)cc1)c1ccccc1	TIM10 inh 43, tim10-1 inh 41 (no result: PfHsp90 yeast 2) | tim10-1 conf inactive | TIM10 conf inactive
CCc1ccccc1NC(=O)CN1CCN(C(=O)CNC(=O)c2ccc(N3CCCC3=O)cc2)CC1	none (no result: PfHsp90 yeast 2, SKKanGAS inh)
O=C(/C(=C/O)N=Nc1ccccc1Cl)c1ccccc1	TIM10 inh 91.4, tim10-1 inh 42.9 | tim10-1 conf inactive | TIM10 conf inactive
CC1CCCN(c2nc(-c3cccnc3)nc3scc(-c4ccccc4)c23)C1 (stereo not drawn)	none
Cc1ccnc2ccc(-c3nc4ccccc4o3)cc12	none (no result: SKKanGAS inh)
CCOc1ccc(CSCCNC(=S)Nc2ccccc2)cc1	TIM10 inh 47, tim10-1 inh 42 | tim10-1 conf inactive | TIM10 conf inactive
O=C(c1ccc(-c2ccc([N+](=O)[O-])cc2)o1)N1CCCC(C(F)(F)F)C1 (stereo not drawn)	TIM10 inh 42.6, tim10-1 inh 64.0 (no result: PfHsp90 yeast 2) | tim10-1 conf 55.5 | TIM10 conf 47.6
CC(NC(=O)c1ccco1)C(=O)OCC(=O)N1CCCCCC1 (stereo not drawn)	none (no result: PfHsp90 yeast 2, SKKanGAS inh)
O=C(CCN1C(=O)S/C(=C\c2ccccc2)C1=O)NC1CCS(=O)(=O)C1 (stereo not drawn)	none
COc1ccc(-n2c(COc3ccc(Cl)cc3)nnc2SCc2ccc(C#N)cc2)cc1	none
Cc1cccc2sc(N(CCCN(C)C)C(=O)c3ccc(S(=O)(=O)N4CCc5ccccc5C4)cc3)nc12	TIM10 inh 40, tim10-1 inh 41 | tim10-1 conf inactive | TIM10 conf inactive
Oc1ccc(/C=N/Nc2nccnc2Cl)c(O)c1	TIM10 inh 70, tim10-1 inh 61 | tim10-1 conf 28 | TIM10 conf 54
O=C(NC(=S)N1CCCCC1CO)c1cc(Br)ccc1Cl (stereo not drawn)	none (no result: SKKanGAS inh)
CNc1ccc(/C=C2\CSc3ccccc3C2=O)cc1[N+](=O)[O-]	TIM10 inh 46, tim10-1 inh 45 (no result: PfHsp90 yeast 2) | tim10-1 conf 40 | TIM10 conf inactive
COc1ccccc1NC(=S)N/N=C1\CC(C)(C)Oc2ccc(O)cc21	none
CCCCCCSc1ccc([C@@H]2[C@H]3C(=O)N(CC)C(=O)[C@H]3[C@]3(C(=O)OC)CCCN23)cc1	none (no result: SKKanGAS inh)
O=C(c1cc2c(s1)CCCC2)N1CCN(CCO)CC1	none (no result: PfHsp90 yeast 2, SKKanGAS inh)
CCc1n[nH]c(=S)n1/N=C/c1ccc(N(CC)CC)cc1	TIM10 inh 45.0, tim10-1 inh 42.3 | tim10-1 conf inactive | TIM10 conf inactive
CCOC(=O)C1(S(=O)(=O)c2ccc(Cl)cc2)CCN(Cc2ccc(Cl)cc2)CC1	TIM10 inh 42.4, tim10-1 inh 47.7 | tim10-1 conf inactive | TIM10 conf 34.2
COc1ccc(OC)c(NC(=O)C(C)OC(=O)c2cc3ccccc3[nH]2)c1 (stereo not drawn)	none (no result: TIM10 inh, tim10-1 inh, tim23-1 inh, SKKanGAS inh)
COc1cc(C(=O)NCCCNC(=O)c2cc(OC)c(OC)c(OC)c2)cc(OC)c1OC	none (no result: PfHsp90 yeast 2)
O=[N+]([O-])/C=C\c1ccc(N2CCOCC2)cc1	none
O=S(=O)(c1cccc(-c2nc3ccccc3s2)c1)N1CCCC1	TIM10 inh 44, tim10-1 inh 48 | tim10-1 conf 34 | TIM10 conf 42
Cc1cccc(NC(=S)N=Nc2c(O)n(CN3CCOCC3)c3ccccc23)c1C	TIM10 inh 59, tim10-1 inh 59 (no result: SKKanGAS inh) | tim10-1 conf 36 | TIM10 conf 41
CCNC(=S)N/N=C/c1cccc(OCc2c(F)cccc2Cl)c1	TIM10 inh 53, tim10-1 inh 44 | tim10-1 conf 37 | TIM10 conf 41
CCOC(=O)c1c(-c2ccc(C)s2)csc1NC(=O)c1cccs1	none
COc1ccc(C(=O)Nc2cc(C(=O)c3ccccc3)c(C)oc2=O)cc1	TIM10 inh 60, tim10-1 inh 66, PfHsp90 yeast 2 117 | tim10-1 conf 70 | TIM10 conf 43
CCOc1ccc(N2C(=O)CC(N)C2=O)cc1 (stereo not drawn)	TIM10 inh 72, tim10-1 inh 73 (no result: SKKanGAS inh) | tim10-1 conf 69 | TIM10 conf 70
NC(=O)N/N=C/c1cn(-c2ccccc2)nc1-c1cccs1	none
C=CCN(CC=C)C(=S)NC(=O)c1ccc(OC)c(Br)c1	none
Cc1ccc(Nc2nc(C)cc(C)c2C(N)=O)c(C)c1	none
CCN(CC)S(=O)(=O)c1ccc(N2CCc3ccccc3C2)nc1	TIM10 inh 50.3, tim10-1 inh 42.8 | tim10-1 conf 32.2 | TIM10 conf 41.2
Nc1cccc2c1C(=O)N(C(=O)c1ccco1)C2=O	none
CCOC(=O)N/N=C\c1ccc(-c2cc(Cl)ccc2Cl)o1	TIM10 inh 41.2, tim10-1 inh 44.1 | tim10-1 conf 34.1 | TIM10 conf 34.6
C[C@H](NS(=O)(=O)c1ccc2c(c1)OCCCO2)C(=O)N1CCN(Cc2ccc(C#N)cc2)CC1	none (no result: PfHsp90 yeast 2, SKKanGAS inh)
CCCCCCCC(=O)N/N=C/c1ccc([N+](=O)[O-])o1	TIM10 inh 49.4, tim10-1 inh 55.2 (no result: PfHsp90 yeast 2) | tim10-1 conf 56.3 | TIM10 conf inactive
